Here are results for 40 compounds from PubChem BioAssay.

A number with no mark means an inactive call.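 The calls were made as follows: active = RAM network inhibition above 8.4% in each of two replicates, 3 SD over the compound average; inconclusive = above 8.4% inhibition in only one replicate; inactive = 8.4% inhibition or less in each replicate.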

The nature of this test: RAM signaling pathway blockade in yeast – S. cerevisiae, Pdr1DBD-CYC8 efflux-inhibited sensitized strain, primary screen (AID 1298).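 Also: 0% = DMSO untreated cells without growth and 100% = 10 µM 1-NA-PP1 full growth; higher means more yeast growth rescued from 5-FOA killing.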 Particulars: S. cerevisiae cbk1-as DSE1-URA3 strain, 5-FOA growth OD615, 2 d; at 50 µM; hits give high values.
Turning to `O=C(NCc1ccco1)c1ccc(CN2CCOCC2)cc1`, the RAM network inhibition was 2.2%.
For `CSc1nc2c(cnn2-c2ccc(C)c(C)c2)c(=O)[nH]1`, the RAM network inhibition is 0.57%.
Consider `O=C(CSc1oc(-c2ccc(F)cc2)nc1S(=O)(=O)c1ccc(F)cc1)NCC1CCCO1` (stereo not given), for which the RAM network inhibition was 6.87%.
As for `CCc1nnc(NC(=O)c2ccc(S(=O)(=O)N(CC)CC)cc2)s1`, the RAM network inhibition was -0.37%.
For the compound `CCOc1ccc(-c2cc(CCCC(=O)Nc3cccc(OC)c3)no2)cc1`, the RAM network inhibition is 0.05%.
In the case of `CSc1nc(N2CCN(CCO)CC2)c2sc3nc(-c4ccco4)c4c(c3c2n1)CCC4` it was -2.9%; in that of `O=C(O)c1ccc(N2C(=O)CC(Cc3ccccc3)C2=O)cc1` (stereo not given), 0.72%; in that of `Cc1ccc(Cl)cc1N1CCN(C(=O)c2cc3c(=O)n(C)c4ccccc4c3n2C)CC1`, 2.44%.
As for `Cn1nc(-c2ccc(Cl)cc2)c2cc(C(=O)NCCN3CCOCC3)sc21`, the RAM network inhibition is -1.47%.
In the case of `COc1cccc(C(=O)Nc2nnc(-c3ccc(Cl)cc3)o2)c1` it was -1.16%; in that of `O=C(Nc1nnc(-c2cccs2)o1)c1cccc(F)c1`, 3.47%; in that of `COc1cc(OC)cc(C(=O)Nc2cccc(C(C)=O)c2)c1`, 1.49%.
As for `CC1=C(C(=O)OCc2ccc3c(c2)OCO3)C(c2ccccc2)NC(=O)N1` (stereo not given), the RAM network inhibition is 2.03%.
As for `COc1ccc(OC)c(NC(=O)C(CC(C)C)NC(=O)C2CCCCC2)c1` (stereo not given), the RAM network inhibition was 3.18%.
In the case of `CCn1c(=O)c(=O)[nH]c2cc(C(=O)NC3CCCc4ccccc43)ccc21` (stereo not given), the RAM network inhibition is 3.67%.
Regarding `c1coc(CNc2c3c(nc4ccccc24)CCC3)c1`, the RAM network inhibition was 0.83%.
Regarding `O=C(Nc1nnc(-c2cccs2)o1)c1cccc(Oc2ccccc2)c1`, the RAM network inhibition was 2.76%.
For `COc1cc2c(cc1OC)C(c1cccs1)NCC2` (stereo not given), the RAM network inhibition is 4.46%.
For the compound `COc1ccc(CCNC(=O)c2oc3ccc(S(=O)(=O)N4CCOCC4)cc3c2C)cc1OC`, the RAM network inhibition is 3.69%.
In the case of `CCOc1ccc2nc3ccc4[nH]onc4c3c2c1` it was 6.1%.
For the compound `Cc1nc(N2CCN(Cc3ccc4c(c3)OCO4)CC2)c2oc3ccccc3c2n1`, the RAM network inhibition was 4.68%.
As for `COc1ccccc1C1CC(c2ccc(Cl)cc2Cl)Nc2nc(N)nn21` (stereo not given), the RAM network inhibition is 7.09%.
Turning to `COc1ccc(Cl)cc1N1C(=O)C2CCCN2C1c1ccc(F)c(F)c1` (stereo not given), the RAM network inhibition was 6.15%.
Take `Cc1ccc(-c2nc(-c3ccccn3)no2)cc1`: the RAM network inhibition was 1.82%.
In the case of `CCOC(=O)C1=C(C)N=c2s/c(=C\c3ccncc3)c(=O)n2C1c1ccc2c(c1)OCO2` (stereo not given), the RAM network inhibition is 8.86%.
As for `CN1C(=O)C(O)(CC(=O)c2ccccn2)c2cc(Br)ccc21` (stereo not given), the RAM network inhibition is 3.11%.
For `O=C(CCS(=O)(=O)c1ccccc1)Nc1nc2c(s1)CCCC2`, the RAM network inhibition was 3.5%.
For the compound `O=C(CN(C1CCCCC1)S(=O)(=O)c1ccccc1)N1CCCC1`, the RAM network inhibition is 2.77%.
With `Cc1ccccc1CN1C(=O)C(O)(CC(=O)c2ccncc2)c2ccccc21` (stereo not given), the RAM network inhibition is 5.38%.
In the case of `CCN1CCN(c2cc(C)c3cc(NC(=O)c4ccc(Br)o4)ccc3n2)CC1` it was 0.84%; in that of `Cc1ccc(N2C(=O)Nc3ccc(Br)cc3C2(O)C(=O)NCCCN(C)C)cc1C` (stereo not given), 3.58%; in that of `COc1ccc(NC(=O)NCCCN2CCN(c3cc(C)ccc3C)CC2)cc1`, 2.1%.
With `Cc1cccc(C2CC(c3ccccc3)Nc3ncnn32)c1` (stereo not given), the RAM network inhibition was 0.37%.
Turning to `COc1ccc(S(=O)(=O)Cc2ccc(C(=O)N3CCN(c4ccc(Cl)cc4)CC3)o2)cc1`, the RAM network inhibition was 6.31%.
Turning to `O=C(CSc1nc(-c2ccco2)cc(C(F)(F)F)n1)Nc1ccc(C(=O)N2CCCCC2)cc1`, the RAM network inhibition was 3.42%.
Regarding `Cn1c(C(=O)NC2CCCCCC2)cc2c(=O)n(C)c3ccccc3c21`, the RAM network inhibition is 2.31%.
In the case of `CCNC(=O)CN(C1CCCCC1)S(=O)(=O)c1ccc(F)cc1` it was -0.15%; in that of `COc1cc(C(=O)N2CCN(c3ccc(C)cc3C)CC2)cc(OC)c1OC`, 4.77%; in that of `Cc1cc(N2CCN(S(=O)(=O)c3ccc(Cl)cc3)CC2)c2ccccc2n1`, 2.74%.
As for `OC(COc1ccc(C2C=CCC2)cc1)CN1CCCCC1` (stereo not given), the RAM network inhibition is 3.83%.
